Reference: PubChem BioAssay (EPA / NIEHS)
Several values for one entry are separate records, joined by “and”; a condition that tells them apart may be missing. Identical values can stand only once. Inconclusive results are not listed. A structure can be active in one record and inactive in another. Activity calls are given as the source filed them. The calls were made as follows, unless noted: active = hit-call score of the fitted dose curve at least 0.9, where 1 is the maximum; inactive = score below 0.9.

Columns and labels:
[1] = ATG_PXRE_CIS: Attagene CIS-FACTORIAL HepG2 Assay for human Pregnane X Receptor Element (PXRE) (AID 2282957); conditions: HepG2 Attagene CIS-FACTORIAL PXRE reporter, mRNA; actives raise or lower the signal
Summary of the method: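 Cells: HepG2, transiently transfected reporter units under cis promoter control. Exposure: 24 h. Detection: reporter mRNA via RT-PCR/CE fluorescence; bidirectional fitting, DMSO-referenced.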

[2] = ATG_PPRE_CIS: Attagene CIS-FACTORIAL HepG2 Assay for human Peroxisome Proliferator-activated Response Element (PPRE) (AID 2282958); conditions: HepG2 PPRE cis-element reporter, Attagene transcription factor profiling; actives raise or lower the signal
Summary of the method: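 DMSO served as negative control and baseline for bidirectional curve fitting. Signal came from PPRE-regulated reporter mRNA in HepG2 cells, measured 24 h post-dosing by RT-PCR, 6-FAM primer extension and capillary electrophoresis.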

[3] = ATG_Sox_CIS: Attagene CIS-FACTORIAL HepG2 Assay for human SRY-box transcription factor (SOX) (AID 2282960); conditions: HepG2 Attagene cis-factorial SOX reporter, mRNA; actives raise or lower the signal
Summary of the method: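 Fluorescence-labelled cDNA fragments from reporter transcripts, sized by CE, give the signal. Cells: HepG2, transiently transfected with cis-regulated reporter units. Exposure 24 h; DMSO negative control; bidirectional curve fitting.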

[4] = biological target: Transcription factor Sp1 (Homo sapiens) (UniProt P08047); experiment: ATG_Sp1_CIS: Attagene CIS-FACTORIAL HepG2 Assay for human Specificity Protein 1 (Sp1) (AID 2282961); conditions: HepG2 Sp1 cis-reporter transcription, actives raise or lower the signal
Summary of the method: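 Chemicals are dosed onto HepG2 cells transfected with multiple cis-promoter reporter constructs, and after 24 h reporter RNA is reverse-transcribed, PCR-amplified and resolved by capillary electrophoresis for fluorescence quantitation; activity is scored up or down against DMSO.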

[5] = ATG_SREBP_CIS: Attagene CIS-FACTORIAL HepG2 Assay for human Sterol Regulatory Element Binding (SREBP) (AID 2282962); conditions: HepG2 Attagene cis-factorial SREBP reporter, mRNA; actives raise or lower the signal
Summary of the method: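 mRNA induction of transfected cis-promoter reporters in HepG2 cells, 24 h post-dose. Detection: RT-PCR with 6-FAM-labelled products, HpaI digest, capillary electrophoresis. DMSO served as negative control and baseline.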

[6] = biological target: Signal transducer and activator of transcription 3 (Homo sapiens) (UniProt P40763); experiment: ATG_STAT3_CIS: Attagene CIS-FACTORIAL HepG2 Assay for human Signal Transducer and Activator of Transcription 3 (STAT3) (AID 2282963); conditions: HepG2, Attagene cis-factorial STAT3 reporter transcription; actives raise or lower the signal
Summary of the method: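 Endogenous STAT3-responsive cis-element activity was read in transiently transfected HepG2 cells after 24 h treatment. Reporter transcripts were quantified via RT-PCR and capillary electrophoresis, with DMSO as negative control and bidirectional curve fitting.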

[7] = ATG_TA_CIS: Attagene CIS-FACTORIAL HepG2 Assay for human TA Basal Promoter (AID 2282964); conditions: HepG2 Attagene CIS-factorial TA basal promoter reporter; actives raise or lower the signal
Summary of the method: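 HepG2 cells transiently transfected with multiple reporter units under cis promoter elements, reporting endogenous transcription factor activity; this endpoint tracks the TA basal promoter as background control. Reporter mRNA after 24 h dosing measured by RT-PCR/capillary electrophoresis; bidirectional fits versus DMSO.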

[8] = ATG_TCF_b_cat_CIS: Attagene CIS-FACTORIAL HepG2 Assay for human T-Cell-Factor with beta-catenin (TCF/b-cat) (AID 2282965); conditions: HepG2 TCF/beta-catenin cis-reporter transcription, actives raise or lower the signal
Summary of the method: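 Measured: reporter mRNA in HepG2 transiently transfected with cis-promoter reporter units, 24 h after chemical addition. Fitting was bidirectional, DMSO as negative control.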

[9] = ATG_TAL_CIS: Attagene CIS-FACTORIAL HepG2 Assay for human TAL Basal Promoter (AID 2282966); conditions: HepG2 Attagene cis-factorial TAL promoter reporter; actives raise or lower the signal;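 also: background control endpoint measuring basal TAL promoter reporter mRNA not a specific factor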
Summary of the method: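 RT-PCR plus capillary electrophoresis quantifies reporter mRNA induction in transiently transfected HepG2 cells after 24 h chemical treatment. DMSO serves as negative control and baseline for bidirectional fitting.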

[10] = ATG_TGFb_CIS: Attagene CIS-FACTORIAL HepG2 Assay for human Transforming Growth Factor (TGF) (AID 2282967); conditions: HepG2 Attagene CIS TGFb reporter, mRNA transcription; actives raise or lower the signal
Summary of the method: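 HepG2 cells transiently transfected with cis-promoter-driven multiple reporter units measure endogenous TF activity; reporter mRNA quantified at 24 h by RT-PCR, FAM labeling, HpaI digestion and capillary electrophoresis. Bidirectional fit vs DMSO.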

[11] = ATG_VDRE_CIS: Attagene CIS-FACTORIAL HepG2 Assay for human Vitamin D Receptor Element (VDRE) (AID 2282968); conditions: HepG2 VDRE cis-reporter transcription, actives raise or lower the signal
Summary of the method: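 Reporter mRNA induction, quantified by capillary electrophoresis of fluorescently labelled RT-PCR products, was read 24 h after dosing HepG2 cells carrying transiently transfected cis-regulated reporter units; gain or loss relative to DMSO.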

[12] = biological target: Estrogen receptor (Homo sapiens) (UniProt P03372); experiment: ATG_ERa_TRANS: Attagene TRANS-FACTORIAL HepG2 Assay for human Estrogen Receptor alpha (ERa) (AID 2282970; active = hit-call score of the fitted dose curve at least 0.9, where 1 is the maximum); conditions: HepG2 Attagene TRANS ERa GAL4 reporter, mRNA
Summary of the method: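 Cells: HepG2, transiently transfected. Construct: GAL4-UAS reporter units regulated by exogenous NR-Gal4 chimeras. Time: 24 h. Detection: reporter mRNA by RT-PCR, capillary electrophoresis, fluorescence. Baseline: DMSO, upward fitting.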

[13] = biological target: X-box-binding protein 1 (Homo sapiens) (UniProt P17861); experiment: ATG_Xbp1_CIS: Attagene CIS-FACTORIAL HepG2 Assay for human X-box Binding Protein 1 (XBP1) (AID 2282972); conditions: HepG2 XBP1 cis-element reporter, Attagene multiplex; actives raise or lower the signal
Summary of the method: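 Fluorescence-labelled cDNA fragments from reporter transcripts, separated by capillary electrophoresis, give the signal. Source: HepG2 cells transfected with promoter-driven reporter units, harvested 24 h post-dose. DMSO served as reference for bidirectional curve fitting.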

[14] = ATG_M_19_TRANS: Attagene TRANS-FACTORIAL HepG2 Assay for M19 Transcription Factor (Internal Marker) (AID 2282974; active = hit-call score of the fitted dose curve at least 0.9, where 1 is the maximum); conditions: HepG2 Attagene TRANS-FACTORIAL M19 internal marker reporter
Summary of the method: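 Multiplexed TRANS format: HepG2 liver cells bearing transient GAL4-UAS reporter units, chemical treatment 24 h, reporter transcripts quantified by RT-PCR plus capillary electrophoresis. DMSO defines baseline.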

[15] = ATG_GAL4_TRANS: Attagene TRANS-FACTORIAL HepG2 Assay for GAL4 (Internal Marker) (AID 2282976; active = hit-call score of the fitted dose curve at least 0.9, where 1 is the maximum); conditions: HepG2 Attagene TRANS GAL4 internal marker reporter
Summary of the method: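 In transfected human HepG2 liver cells dosed 24 h, GAL4 reporter mRNA serves as a baseline marker. Detection by RT-PCR with fluorescent capillary electrophoresis, activity fitted upward relative to DMSO.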

[16] = ATG_PBREM_CIS: Attagene CIS-FACTORIAL HepG2 Assay for human Phenobarbital-responsive Enhancer Module (PBREM) (AID 2282955); conditions: HepG2 PBREM cis-reporter, Attagene multiplexed transcription; actives raise or lower the signal
Summary of the method: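 Multiplexed cis-reporter readout in human hepatoma HepG2 cells; PBREM-regulated transcript quantified after 24 h exposure by fluorescent RT-PCR fragment analysis. Signal changes up or down fitted relative to DMSO.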

[17] = ATG_RORE_CIS: Attagene CIS-FACTORIAL HepG2 Assay for human RAR-related Orphan Receptor Element (RORE) (AID 2282959); conditions: HepG2 Attagene cis-factorial RORE reporter, mRNA; actives raise or lower the signal
Summary of the method: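 Transfect HepG2 with MRTUs; treat 24 h; extract RNA; RT with oligo(dT); PCR with reporter-specific primers; 6-FAM primer extension; HpaI digest 2 h at 37 C; capillary electrophoresis. Fit vs DMSO, bidirectional.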

[18] = biological target: Nuclear receptor subfamily 1 group I member 3 (Homo sapiens) (UniProt Q14994); experiment: ATG_CAR_TRANS: Attagene TRANS-FACTORIAL HepG2 Assay for human Constitutive Androstane Receptor (CAR) (AID 2282969; active = hit-call score of the fitted dose curve at least 0.9, where 1 is the maximum;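 also: activators raise reporter mRNA above DMSO so AC50 marks induction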); conditions: HepG2 Attagene TRANS-FACTORIAL CAR reporter
Summary of the method: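 Readout is reporter mRNA induction, quantified by fluorescent primer extension and capillary electrophoresis after RT-PCR. Cells were HepG2 transiently carrying chimeric NR-Gal4 constructs with GAL4-UAS reporters, treated for 24 h; activity scored upward from DMSO.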

[19] = biological target: Steroid hormone receptor ERR1 (Homo sapiens) (UniProt P11474); experiment: ATG_ERRa_TRANS: Attagene TRANS-FACTORIAL HepG2 Assay for human Estrogen-Related Receptor alpha (ERRa) (AID 2282971; active = hit-call score of the fitted dose curve at least 0.9, where 1 is the maximum); conditions: HepG2 Attagene TRANS reporter, ERRa transactivation
Summary of the method: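 Reporter transcripts from ERRa-Gal4 chimera activity measured in transiently transfected human HepG2 cells 24 hours after dosing, using RT-PCR with 6-FAM primer extension, HpaI digestion and capillary electrophoresis; DMSO is baseline.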

[20] = biological target: Paired box protein Pax-6 (Homo sapiens) (UniProt P26367); experiment: ATG_Pax6_CIS: Attagene CIS-FACTORIAL HepG2 Assay for human Paired Box 6 (PAX6) (AID 2282956); conditions: HepG2 CIS-FACTORIAL PAX6 reporter transcription, RNA readout; actives raise or lower the signal
Summary of the method: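 Multiplexed cis-reporter HepG2 system; 24 h treatment; reporter mRNA read by RT-PCR/CE fluorescence; bidirectional fit vs DMSO.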

Measured: AC50

Sequence of Transcription factor Sp1 (Homo sapiens) (P08047 whole entry, looked up): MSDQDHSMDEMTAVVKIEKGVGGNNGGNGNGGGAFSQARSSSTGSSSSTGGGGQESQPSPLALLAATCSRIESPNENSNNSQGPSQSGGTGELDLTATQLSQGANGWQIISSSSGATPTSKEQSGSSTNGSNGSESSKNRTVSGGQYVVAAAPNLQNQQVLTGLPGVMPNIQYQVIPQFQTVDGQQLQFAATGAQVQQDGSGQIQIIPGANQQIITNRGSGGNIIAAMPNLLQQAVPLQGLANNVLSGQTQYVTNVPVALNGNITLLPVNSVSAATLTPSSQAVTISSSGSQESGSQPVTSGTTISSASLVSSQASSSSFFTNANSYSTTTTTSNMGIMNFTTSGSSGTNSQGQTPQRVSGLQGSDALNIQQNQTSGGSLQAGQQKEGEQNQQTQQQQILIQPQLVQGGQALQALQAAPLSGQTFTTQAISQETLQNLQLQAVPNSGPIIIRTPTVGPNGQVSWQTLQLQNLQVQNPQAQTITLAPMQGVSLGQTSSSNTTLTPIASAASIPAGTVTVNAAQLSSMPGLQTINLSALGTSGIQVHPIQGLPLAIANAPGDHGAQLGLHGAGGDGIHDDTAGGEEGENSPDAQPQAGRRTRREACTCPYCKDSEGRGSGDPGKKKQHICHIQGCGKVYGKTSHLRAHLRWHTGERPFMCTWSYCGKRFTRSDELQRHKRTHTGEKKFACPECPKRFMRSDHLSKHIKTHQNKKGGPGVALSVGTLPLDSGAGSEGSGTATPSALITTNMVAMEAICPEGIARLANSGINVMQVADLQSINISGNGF
Sequence of Steroid hormone receptor ERR1 (Homo sapiens) (P11474 whole entry, looked up, the tested form may be a part): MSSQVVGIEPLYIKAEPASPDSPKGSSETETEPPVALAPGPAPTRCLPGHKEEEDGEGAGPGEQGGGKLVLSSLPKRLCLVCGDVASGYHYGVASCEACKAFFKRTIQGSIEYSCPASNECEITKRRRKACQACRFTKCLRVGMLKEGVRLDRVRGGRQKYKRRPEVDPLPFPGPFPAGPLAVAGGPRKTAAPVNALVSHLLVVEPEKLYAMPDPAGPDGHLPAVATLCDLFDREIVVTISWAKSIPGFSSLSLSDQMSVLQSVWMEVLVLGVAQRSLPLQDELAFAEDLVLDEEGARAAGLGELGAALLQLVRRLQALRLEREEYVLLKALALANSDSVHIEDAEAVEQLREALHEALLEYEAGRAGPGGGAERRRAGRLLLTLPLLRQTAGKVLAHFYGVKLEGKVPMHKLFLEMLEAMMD
Sequence of Estrogen receptor (Homo sapiens) (P03372 whole entry, looked up, the tested form may be a part): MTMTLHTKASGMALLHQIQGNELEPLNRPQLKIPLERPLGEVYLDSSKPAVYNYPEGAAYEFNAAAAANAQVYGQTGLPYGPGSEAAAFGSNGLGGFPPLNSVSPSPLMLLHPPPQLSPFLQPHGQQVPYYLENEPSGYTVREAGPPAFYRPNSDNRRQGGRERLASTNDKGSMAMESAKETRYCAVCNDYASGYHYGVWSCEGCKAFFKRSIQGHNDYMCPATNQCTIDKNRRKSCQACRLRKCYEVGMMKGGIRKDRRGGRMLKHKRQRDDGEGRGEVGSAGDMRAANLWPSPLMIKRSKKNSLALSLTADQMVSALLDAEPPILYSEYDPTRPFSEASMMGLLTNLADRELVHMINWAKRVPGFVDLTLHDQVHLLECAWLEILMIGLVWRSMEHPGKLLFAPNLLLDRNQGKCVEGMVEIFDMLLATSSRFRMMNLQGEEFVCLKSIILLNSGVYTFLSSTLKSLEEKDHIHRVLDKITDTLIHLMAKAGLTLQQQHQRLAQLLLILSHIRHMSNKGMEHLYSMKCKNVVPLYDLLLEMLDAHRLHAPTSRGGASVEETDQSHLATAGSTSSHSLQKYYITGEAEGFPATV
Sequence of Nuclear receptor subfamily 1 group I member 3 (Homo sapiens) (Q14994 whole entry, looked up, the tested form may be a part): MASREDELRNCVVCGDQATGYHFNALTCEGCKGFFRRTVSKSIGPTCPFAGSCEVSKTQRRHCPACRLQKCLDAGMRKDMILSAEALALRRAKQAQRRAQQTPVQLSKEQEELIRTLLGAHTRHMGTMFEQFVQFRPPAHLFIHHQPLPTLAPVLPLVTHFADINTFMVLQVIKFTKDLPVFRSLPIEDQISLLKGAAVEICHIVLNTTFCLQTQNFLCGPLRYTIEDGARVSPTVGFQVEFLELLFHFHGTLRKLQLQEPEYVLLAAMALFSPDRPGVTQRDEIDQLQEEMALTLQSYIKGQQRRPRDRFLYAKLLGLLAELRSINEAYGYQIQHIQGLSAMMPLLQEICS
Sequence of X-box-binding protein 1 (Homo sapiens) (P17861 whole entry, looked up, the tested form may be a part): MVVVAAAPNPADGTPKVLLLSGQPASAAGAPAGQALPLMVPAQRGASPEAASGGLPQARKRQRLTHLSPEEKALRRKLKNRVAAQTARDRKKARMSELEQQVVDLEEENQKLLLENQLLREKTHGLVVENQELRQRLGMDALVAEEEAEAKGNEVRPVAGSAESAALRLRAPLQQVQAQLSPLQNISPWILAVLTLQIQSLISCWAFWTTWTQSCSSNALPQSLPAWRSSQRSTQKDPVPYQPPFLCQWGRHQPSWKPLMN
Sequence of Signal transducer and activator of transcription 3 (Homo sapiens) (P40763 whole entry, looked up): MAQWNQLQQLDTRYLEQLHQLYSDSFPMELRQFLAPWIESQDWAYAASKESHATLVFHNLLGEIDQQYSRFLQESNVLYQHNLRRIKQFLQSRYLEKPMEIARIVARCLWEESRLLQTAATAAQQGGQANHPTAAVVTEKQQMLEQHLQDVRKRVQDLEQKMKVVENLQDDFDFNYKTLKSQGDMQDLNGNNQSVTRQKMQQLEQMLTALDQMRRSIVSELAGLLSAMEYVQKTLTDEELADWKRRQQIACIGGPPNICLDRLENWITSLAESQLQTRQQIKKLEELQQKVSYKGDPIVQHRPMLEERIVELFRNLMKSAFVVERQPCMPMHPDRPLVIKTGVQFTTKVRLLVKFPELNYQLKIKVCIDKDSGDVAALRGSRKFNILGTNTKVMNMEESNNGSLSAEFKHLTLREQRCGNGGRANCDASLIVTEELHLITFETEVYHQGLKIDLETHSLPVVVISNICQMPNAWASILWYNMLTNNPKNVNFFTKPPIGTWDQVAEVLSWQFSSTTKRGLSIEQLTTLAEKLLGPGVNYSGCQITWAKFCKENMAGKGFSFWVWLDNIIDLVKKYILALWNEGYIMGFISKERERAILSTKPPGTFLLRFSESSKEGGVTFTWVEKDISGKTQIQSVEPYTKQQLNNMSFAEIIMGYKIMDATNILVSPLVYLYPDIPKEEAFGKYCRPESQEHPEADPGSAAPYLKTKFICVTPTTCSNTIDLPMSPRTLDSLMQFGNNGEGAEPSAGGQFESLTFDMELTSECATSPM
Sequence of Paired box protein Pax-6 (Homo sapiens) (P26367 whole entry, looked up): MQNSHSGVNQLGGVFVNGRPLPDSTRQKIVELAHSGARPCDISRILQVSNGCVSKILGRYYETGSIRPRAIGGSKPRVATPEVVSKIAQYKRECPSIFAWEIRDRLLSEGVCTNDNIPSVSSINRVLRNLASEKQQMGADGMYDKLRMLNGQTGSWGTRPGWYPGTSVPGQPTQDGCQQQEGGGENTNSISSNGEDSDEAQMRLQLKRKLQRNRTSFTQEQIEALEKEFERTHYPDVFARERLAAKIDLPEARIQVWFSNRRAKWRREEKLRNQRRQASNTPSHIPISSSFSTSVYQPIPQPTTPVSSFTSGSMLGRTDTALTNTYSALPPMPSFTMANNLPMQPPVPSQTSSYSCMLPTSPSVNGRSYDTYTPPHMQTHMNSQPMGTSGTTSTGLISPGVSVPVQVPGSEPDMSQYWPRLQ

O=S(=O)(O)c1ccc2ccccc2c1
active: [1] 11.2 µM and 91 µM | [11] 29.3 µM
inactive: [2] | [3] | [4] | [5] | [6] | [7] | [8] | [9] | [10] | [11] | [12] | [13] | [14] | [15]

O=C(O)C(F)(F)C(F)(F)C(F)(F)C(F)(F)F
inactive: [16] | [1] | [2] | [17] | [3] | [4] | [5] | [6] | [7] | [8] | [9] | [10] | [11] | [18] | [12] | [19] | [13] | [14] | [15]

CC(CCl)OP(=O)(OC(C)CCl)OC(C)CCl (centres undefined)
active: [1] 3.53 µM
inactive: [16] | [2] | [17] | [3] | [4] | [5] | [6] | [7] | [8] | [9] | [10] | [11] | [18] | [12] | [19] | [13] | [14]

CCc1ccc(C(c2ccc(CC)cc2)C(Cl)Cl)cc1
inactive: [16] | [2] | [17] | [3] | [4] | [5] | [6] | [7] | [8] | [9] | [10] | [18] | [13] | [14]
active: [1] 2.28 µM | [11] 2.84 µM | [12] 7.49 µM

OC[C@@H](O)[C@@H](O)[C@H](O)[C@@H](O)CO
active: [1] 26.3 µM | [12] 26.2 µM
inactive: [20] | [1] | [17] | [3] | [4] | [5] | [6] | [7] | [8] | [9] | [10] | [11] | [19] | [13] | [14] | [15]

CC(C)(C)c1ccc(OC2CCCCC2O)cc1 (centres undefined)
active: [16] 26.1 µM | [1] 1.73 µM | [5] 26.5 µM | [11] 26.8 µM
inactive: [2] | [17] | [3] | [4] | [6] | [7] | [8] | [9] | [10] | [18] | [12] | [13] | [14] | [15]

N=C(N)C(F)(F)C(F)(F)C(F)(F)C(F)(F)C(F)(F)C(F)(F)C(F)(F)F
active: [12] 40.6 µM
inactive: [16] | [1] | [2] | [17] | [3] | [4] | [5] | [6] | [7] | [8] | [9] | [10] | [11] | [18] | [13] | [14]

OCC(F)(F)C(F)(F)C(F)(F)C(F)(F)C(F)(F)C(F)F
active: [12] 5.4 µM
inactive: [16] | [1] | [2] | [17] | [3] | [4] | [5] | [6] | [7] | [8] | [9] | [10] | [11] | [18] | [13] | [15]

COC(=O)C1CCC(C(=O)OC)CC1 (centres undefined)
inactive: [1] | [2] | [17] | [3] | [4] | [5] | [6] | [7] | [8] | [9] | [10] | [11] | [12] | [19] | [13]
active: [8] 55.4 µM

O=C(O)C(F)(F)C(F)(F)OC(F)(F)F
inactive: [16] | [1] | [2] | [17] | [3] | [4] | [5] | [6] | [7] | [8] | [9] | [10] | [11] | [18] | [12] | [19] | [13] | [15]
